This is a sample that favours compounds with a hit; in the whole collection about 15% have one here.
HCMV antiviral – human cytomegalovirus inhibition; HFF cells, HCMV-luciferase reporter, 72 h; active compounds read low; activity change, negative = inhibition, % at 57.5 µM; hit rate 4.5% among 410,000; AID 1259415; in the data active = activity change below about -60%; inconclusive = no clear call, values can overlap the other calls; inactive = above about -39%
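Screen run at 2 compound doses on HFFs infected with reporter HCMV, MOI 1 PFU/cell. Luciferase activity from cell lysates at 72 h post infection gave inhibition relative to buffer-only and Salinomycin wells.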
Sm TGR inh – inhibitors of Schistosoma mansoni thioredoxin glutathione reductase | purified TGR, DTNB reduction, TNB absorbance 405 nm | Potency, µM (series often up to 114 µM), hits mostly inhibitors | hit rate 3% among 360,000 | AID 485364; also: nearly all actives have a fitted effect of over 60% in size
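Kinetic colorimetric format: TGR-catalysed, NADPH-driven DTNB reduction monitored via TNB absorbance. Enzyme dispensed at 20 nM; compound exposure 15 min at room temperature before reaction start.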
SARS PLpro yeast – SARS-CoV PLP inhibition in yeast. S. cerevisiae expressing SARS-CoV PLpro, growth rescue. hit rate 0.19% among 330,000. Potency, µM (series often up to 32.9 µM), most hits filed as activators. AID 485353; calls by dose curve; also: nearly all actives have a fitted effect of over 55% in size
Pf growth 48h – P. falciparum growth inhibition at 48 hours (one generation). P. falciparum luciferase growth in erythrocytes, 48 h. Potency, µM (top dose mostly 28.7 µM), actives largely listed as inhibitors. hit rate 5.9% among 310,000. AID 504832
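First compound was added to culture medium, then infected red cells at 0.1% parasitemia and 2% hematocrit (final). After incubation at 37 C under 5% CO2, luciferase detection reagent was dispensed and light output recorded.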
HCV inh – blocks hepatitis C virus; Huh7.5.1 HCVcc-Cre infection, luciferase reporter, 44 h; Potency, µM (highest dose often 41.8 µM), most hits filed as inhibitors; hit rate 3.4% among 340,000
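Reporter virus HCVcc-Cre (~0.5 moi) infects cells exposed to compound; seeding density 1,000 cells/well with 4 h settling beforehand. Luminescence, 15 sec read, taken 44 h post-infection following a 15 min RT substrate incubation.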
Pf growth 96h – P. falciparum growth inhibition at 96 hours. P. falciparum luciferase reporter growth, 96 h. Potency, µM (series often up to 28.7 µM), hits mostly inhibitors. hit rate 6.9% among 320,000. AID 504834
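P. falciparum expressing integrated firefly luciferase grown in erythrocytes (2% hematocrit, 0.05% parasitemia final) with compounds for 96 hours at 37 C, 5% CO2. Growth inhibition read as loss of luminescence after adding luciferase detection reagent.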
HCV confirm – HCV inhibition, cherry-pick confirmation. AID 720575. hit rate 78% among 640. Potency, µM (top dose mostly 41.8 µM), hits mostly inhibitors. shares compounds with HCV inh. HCVcc-Cre infectious virus cell assay, luciferase, inhibition; also: nearly all actives have a fitted effect of over 80% in size
HCV host tox – host cell cytotoxicity counter-screen for HCV inhibitors; Potency, µM (doses to about 41.8 µM), most hits filed as inhibitors; AID 720576; shares compounds with HCV inh; hit rate 22% among 640; HCV host cell line cytotoxicity counterscreen;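 also: 44 h compound exposure; nearly all actives have a fitted effect of over 55% in size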
Numbers stand for hits; . = inactive; ? = inconclusive; / = no result given; [ ] = remark or other dose. Unless noted, calls follow the shape of the dose curve; as a rule, active = well fitted curve in the direction sought with a large enough effect; inconclusive = small, poorly fitted or top-dose-only effect, or another doubt; inactive = no such curve, though single readings can be large; an effect the other way counts as inactive or inconclusive.

SMILES	HCMV antiviral	Sm TGR inh	SARS PLpro yeast	Pf growth 48h	HCV inh	Pf growth 96h	HCV confirm	HCV host tox
COc1ccc(OC)c(CNC(=O)CCc2c(C)nc3c(c2C)c(=O)n(C)c(=O)n3C)c1	.	.	/	/	/	/	/	/
CCOc1ccc2nc(N/C(N)=N/C(=S)Nc3cccc(C)c3)nc(C)c2c1	.	.	.	?	5.6µM	?	7.9µM	.
COCCn1nnnc1C(CC(C)C)N1CCN(C(=O)c2ccco2)CC1 (configuration not stated)	.	.	.	.	.	.	/	/
OCCC1CN(C2CCN(c3ccccc3)CC2)CCN1Cc1ccc(F)c(F)c1 (configuration not stated)	.	.	.	?	.	.	/	/
COc1cccc(N(C(=O)CCl)C(C(=O)NCCc2ccccc2)c2cccs2)c1 (configuration not stated)	-100.4	10µM	.	11.7µM	0.708µM	9.28µM	0.887µM	0.499µM
CCOc1ccc(Nc2nc3cc(Cl)c(Cl)cc3nc2-n2nc(C)cc2C)cc1	.	.	/	/	/	/	/	/
CN(C)CC/C=C1/c2ccc(F)cc2Sc2ccc(Cl)cc21	.	/	/	/	8.91µM	/	14.1µM	.
O=C(/C=C/c1ccco1)Nc1ccc(-c2nc3ccccc3[nH]2)cc1	?	.	.	4.15µM	2.82µM	11.7µM	6.28µM	?
CCOC(=O)C1=Nc2cccc3c(O)ccc1c23	.	/	/	/	/	/	/	/
Cc1cccc(C(=O)NNc2ncnc3c2cnn3-c2ccc(C)c(Cl)c2)c1	.	.	/	/	/	/	/	/
O=c1c2ccccc2nc2n1CCN2Cc1ccc(Cl)cc1	-88.4	.	.	2.08µM	?	2.33µM	6.28µM	?
O=C(Nc1nnc([C@@H]2C[C@H](O)[C@@H](CO)O2)s1)c1cccc(C(F)(F)F)c1	.	/	/	/	/	/	/	/
Cc1c(NC(=O)c2cccs2)c(=O)n(-c2ccccc2)n1C	.	.	.	.	.	.	/	/
Cc1ccc(C)c(Cn2nnc3c(=O)[nH]c(C4CCN(C(=O)c5ccco5)CC4)nc32)c1	.	.	.	?	.	.	/	/
C[C@@]12C(=O)N(c3cccc(F)c3)C(=O)N1[C@H](c1ccc(F)cc1)[C@@H]1C(=O)N(C3CCCCC3)C(=O)[C@@H]12	/	.	.	?	.	.	/	/
Cn1cc(CNCc2ccc(OC(F)(F)F)cc2)c(-c2ccc3c(c2)OCCO3)n1	-81	.	.	.	1µM	?	1µM	5µM
COc1ccc(C2CC(=O)C3=C(C2)Nc2ncnn2C3c2ccccc2C)c(OC)c1 (configuration not stated)	.	.	.	7.4µM	3.5µM	8.3µM	7µM	.
COC(=O)C[C@@H]1C[C@H]2c3cc(NC(=O)Nc4ccccc4F)ccc3O[C@H]2[C@@H](CO)O1	.	/	/	/	/	/	/	/
CCN(CC)c1ccc(NC(=O)/C=C/c2cc(Br)ccc2OC)cc1	.	.	.	?	?	.	12.5µM	?
CCOC(=O)[C@]12CCC=C1N(Cc1ccco1)C(=O)[C@H](CC(=O)N1CCCCC1)C2	.	/	/	/	/	/	/	/
O=C(CN1CCN(c2ccccc2O)CC1)Nc1cccnc1Cl	.	.	.	.	?	?	/	/
CN(Cc1ccccc1)C(=O)c1cccc(NC(=O)Cc2ccc(NC(=O)C3CCCN(C(=O)CCc4ccccc4)C3)cc2)c1 (configuration not stated)	.	/	/	/	.[8.37 µM]	/	/	/
Cc1ccc(CN2C(=O)C3CCCN3c3ncccc32)cc1 (configuration not stated)	.	?	.	.[0.00184 µM]	.	?	/	/
O=[N+]([O-])c1ccccc1Oc1ccc(S(=O)(=O)N2CCOCC2)cc1	.	.	.	?	7.94µM	?	?	.
CSc1ncccc1C(=O)N1CCN(S(=O)(=O)c2cc(C)ccc2C)CC1	.	.	.	.	.	.	/	/
